Screening results (PubChem)
Mtb FBA inh: Mtb fructose-bisphosphate aldolase inhibition; P9WQA3; purified M. tuberculosis FBA, fluorescence read-out; inhibition, % at 1 µM; 360,000 compounds, 2.3% hits; in the data active means inhibition above about 27%;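 further: 0% = vehicle and 100% = reference inhibitor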
Target sequence (P9WQA3 whole entry, looked up): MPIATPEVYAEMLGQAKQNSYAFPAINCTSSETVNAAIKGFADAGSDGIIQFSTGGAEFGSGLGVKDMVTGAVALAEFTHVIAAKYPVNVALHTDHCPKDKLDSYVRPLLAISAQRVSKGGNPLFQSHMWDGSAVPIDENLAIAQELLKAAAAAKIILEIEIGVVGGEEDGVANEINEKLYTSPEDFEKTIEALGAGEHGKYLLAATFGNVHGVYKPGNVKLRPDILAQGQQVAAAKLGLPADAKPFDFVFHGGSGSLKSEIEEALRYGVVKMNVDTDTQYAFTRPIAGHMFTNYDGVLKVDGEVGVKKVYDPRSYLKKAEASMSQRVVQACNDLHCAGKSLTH
BJeLR lethal: BJeLR cell viability loss | BJeLR (HRASV12) viability, CellTiter-Glo ATP luminescence, 48 h | inhibition, % (concentration not given with the values) | 300,000 compounds, 0.17% hits | AID 1554; in the data active means inhibition above about 50%
PrP UTR inh: suppresses PrP 5' UTR mRNA reporter expression | cell-based PrP 5' UTR mRNA reporter, plate reader | inhibition, % (test concentration not listed) | 340,000 compounds, 0.35% hits | AID 488862; in the data active means inhibition above about 52%; further: 0 = median of the neutral control wells
GDH-TPI inh: inhibits GDH-TPI coupling enzymes, artifact for Mtb FBA screen; GDH-TPI coupled enzyme counterscreen, NADH absorbance; inhibition, % at 4.8 µM; 360,000 compounds, 1.2% hits; AID 588335; in the data active means inhibition above about 30%;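 further: 0% = DMSO wells and 100% = wells lacking the enzyme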
PfHsp40 rescue: compounds rescuing yeast from Plasmodium falciparum HSP40 toxicity | S. cerevisiae expressing PfHsp40, growth rescue, ATP luminescence | growth rescue, % at 12.5 µM | 340,000 compounds, 0.68% hits | AID 504582; in the data active means growth rescue above about 28%, passing the limit was not always enough;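 further: yeast W303a lacking pdr1 and pdr3 grown in galactose medium; growth measured after three days at 30 °C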
PrPC TRFRET: cell surface PrPC inhibition, primary TR-FRET screen | P04156 | TR-FRET read-out | inhibition, % at 13.8 µM | 370,000 compounds, 0.43% hits | AID 720596; in the data active means inhibition above about 24%; further: 0% = median of the test wells and 100% = reference compound wells
Active calls of the source: *; · = not tested or not shown; + = active, no number. Rows were chosen to be rich in hits. Some 4.5% of all compounds tested hit in one or more screens of this group.

SMILES | Mtb FBA inh | BJeLR lethal | PrP UTR inh | GDH-TPI inh | PfHsp40 rescue | PrPC TRFRET
CC(C)(C)C(=O)C(Cl)C(=O)Nc1ccccc1 (stereo unspecified) | 0.3 | -0.8 | -9.0 | 1.3 | 275.3* | -1.2
Cc1c(C(c2ccc(O)cc2)c2c(O)c3ccccc3oc2=O)c(=O)n(-c2ccccc2)n1C (stereo unspecified) | -5.1 | -16.3 | -16.9 | -7.9 | 1.4 | 4.1
CC(C)(C)CC(=O)Nc1cccc(-c2cn3cccnc3n2)c1 | + | -12.4 | -34.5 | 6.8 | -0.9 | -8.0
CCOC(=O)C1=C(C)NC(C)=C(C(=O)OCC)C1c1nc2ccccc2[nH]1 | · | -0.3 | · | · | · | 4.5
O=C(CN1CCN(Cc2ccccc2Cl)CC1)N/N=C/C=C/c1ccco1 | -2.2 | -12.7 | · | 61.4* | · | 6.5
C/C(=C\C=C\c1ccccc1)C(=O)c1c(C)cc(C)[nH]c1=O | -2.0 | -3.7 | -25.4 | 47.4* | -0.8 | 2.1
COC(=O)[C@H](C)NC(=O)[C@H](CC(C)C)NC(=O)OC(C)(C)C | · | · | · | · | · | -4.7
CCOC(=O)N(C)[C@H]1C[C@H]2c3[nH]c4ccccc4c3CCN2C(=O)[C@H]1[C@H](C)O | · | · | · | · | · | -7.5
COc1ccc2cc3cc(C(=O)NCc4cccnc4)oc3nc2c1 | + | -2.7 | -23.9 | 22.7 | 1.7 | -4.7
CCN(CC)Cc1c(O)c(Cl)cc2c(C)c(C)c(=O)oc12 | · | -0.2 | -12.2 | 24.9 | -0.7 | -1.5
Cc1cc(N2CCN(c3ccccc3)CC2)nc(-c2ccccc2O)n1 | 6.8 | 1.4 | -9.2 | 6.9 | 10.6 | -2.0
Cc1cccc(C)c1N1C(=O)C2ON(c3ccccc3)C(c3ccncc3)C2C1=O (stereo unspecified) | -0.6 | -6.0 | -6.6 | 13.6 | 253.7* | 1.4
O=C1NC(=O)/C(=C/c2ccccc2OCc2ccccc2)S1 | -1.2 | -2.2 | -15.8 | 31.7* | 1.6 | -0.7
COC(=O)[C@]12C[C@H](CC(=O)NCc3cccs3)C(=O)N(Cc3ccco3)C1=C[C@H](C1CCCC1)O[C@@H]2C | · | · | · | · | · | 0.2
Clc1ncccc1-c1nc2ccccc2n1Cc1ccccc1 | 5.2 | -8.7 | 8.3 | -8.1 | -2.3 | ·
Cc1c(C(=O)N/N=C/c2cccnc2)sc(N)c1C#N | 2.0 | 2.0 | 10.0 | 31.0* | 0.6 | 3.9
COc1ccc(NC(=O)N(C)C[C@H]2Oc3ccc(NS(=O)(=O)c4cccs4)cc3C(=O)N([C@@H](C)CO)C[C@@H]2C)cc1 | 3.8 | · | -4.5 | -1.7 | 0.5 | 4.5
O=C(NN=Cc1ccccc1O)C(O)c1ccccc1 (stereo unspecified) | 3.7 | · | -12.3 | 8.7 | -1.6 | 1.8
Cc1cccc(C(=O)N/N=C/c2ccc3c(c2)OCO3)n1 | -3.2 | 7.6 | 6.8 | 32.9* | -1.2 | 0.8
C=CCn1c(O)c(N=NC(=S)Nc2cccc(OC)c2)c2ccccc21 | -10.2 | 36.2 | 37.8 | 34.6* | 3.7 | 2.5
Cc1ccc2nc(-c3ccc(NC(=O)c4ccco4)cc3)[nH]c2c1 | 1.0 | 4.4 | -106.9 | 54.3* | 0.0 | ·
Cc1cccc(C(=O)N[C@@H]2CC[C@@]34CCCN3C(=O)CCC[C@H]4[C@H]2C)c1 | · | · | · | · | · | -8.7
CCOc1ccc(-n2nc3cc(C)c(N)cc3n2)cc1 | 163.5* | -2.7 | -15.0 | 19.9 | -0.6 | 9.0
Cc1ccc2nc(-c3ccc(NC(=O)CSc4nnc(-c5cc(-c6ccc(F)cc6)n[nH]5)n4N)cc3)sc2c1 | · | · | · | · | · | -4.6
Cc1cc(C)c(C(=O)/C=C/C=C/c2ccccc2)c(=O)[nH]1 | -1.7 | -1.6 | -14.9 | 23.0 | -0.9 | 5.9
SMILES | Mtb FBA inh | BJeLR lethal | PrP UTR inh | GDH-TPI inh | PfHsp40 rescue | PrPC TRFRET
COC(/C(=N/O)c1ccc(Cl)cc1)c1ccccc1 (stereo unspecified) | 0.7 | -1.0 | -38.7 | -3.0 | 121.7* | 9.6
N#Cc1ccc(Cn2ccc3ccc(-c4ccc5ccn(C(=O)C6CCCCC6)c5c4)cc32)cc1 | · | · | · | · | · | -5.2
COc1ccc([C@H]2CC(=O)C=C(c3ccccc3OC)C2)cc1OC | -1.2 | · | 4.8 | 12.1 | 2.4 | 6.3
O=c1c2ccccc2[nH]c(=S)n1CCCN1CCOCC1 | 1.9 | 0.7 | -27.1 | 5.8 | -1.3 | 3.0
CC(Oc1cc2oc(=O)c3c(c2cc1Cl)CCCC3)C(=O)NCc1ccccn1 (stereo unspecified) | 13.8 | 3.3 | -18.7 | 12.6 | -0.1 | -1.0
O=Cc1ccccc1-n1cncn1 | 0.6 | -5.2 | 79.8* | 0.6 | -0.7 | -5.1
COc1ccc(-c2cc(C(=O)Nc3ccc(S(=O)(=O)Nc4onc(C)c4C)cc3)c3ccccc3n2)cc1OC | 8.9 | 13.4 | -19.1 | 41.8* | 0.1 | -1.8
CCCCCCCCN1C(=O)[C@@H](CC(=O)NCCc2ccccc2OC)C[C@@]2(C(=O)OC)C1=C[C@H](COCc1ccccc1)O[C@@H]2C | · | · | · | · | · | 0.9
CCc1ccc2oc(-c3ccc(OC)cc3)cc(=Nc3c(C)n(C)n(-c4ccccc4)c3=O)c2c1 | + | 3.6 | -88.6 | 20.4 | -0.7 | -7.2
CCN1CCN(Cc2c(O)c(Cl)cc3c(C)cc(=O)oc23)CC1 | + | -5.9 | -19.8 | 7.8 | -0.4 | -2.0
COc1ccc(-n2c(SCC(=O)Nc3ccc(Oc4ccccc4)cc3)nnc2-c2cccnc2)cc1 | · | · | · | · | · | -10.0
Cc1ccc(Cc2c(-c3ccc(Cl)cc3)nc3ccc(Br)cn23)cc1 | -0.6 | · | · | -3.3 | · | 14.7
S=c1[nH]nc(-c2n[nH]c3c2CCC3)n1N=Cc1cccs1 | · | · | · | · | · | 3.0
O=C(N/N=C/c1cccc(Oc2ccccc2)c1)c1ccncc1 | -2.1 | -1.8 | -11.4 | 10.5 | 0.8 | 4.4
O=C(COC(=O)c1cc([N+](=O)[O-])ccc1N1CCOCC1)NCc1ccccc1 | 2.2 | · | · | 18.6 | · | -18.9
O=C(OCC#CCSc1nnc(-c2cccc3ccccc23)o1)c1ccc(Cl)c(C(F)(F)F)c1 | · | · | · | · | · | -7.0
CCn1cc(C(=O)O)c(=O)c2cc(Br)ccc21 | -0.2 | -3.2 | -20.5 | -0.9 | 32.9* | 2.5
O=c1c2ccccc2oc2cc(NCCCn3ccnc3)ccc12 | + | -6.5 | -44.8 | 23.3 | 0.0 | 1.8
O=C(NCc1ccncc1)c1ccccc1Nc1ccc(SC(F)F)cc1 | 4.2 | -4.1 | 4.4 | 8.3 | 473.7* | -1.2
CC(=O)c1c(O)cc2c3c1OC(C)(C)C1CCC(C)(CC31)O2 (stereo unspecified) | -0.1 | · | · | 12.0 | · | -3.7
COc1ccc(C(=O)/C=C/c2ccc(OCc3ccccc3)cc2)cc1CSCC(=O)O | -0.1 | -6.1 | 0.3 | 40.2* | 8.6 | -1.0
COc1ccc(/C=N/NC(=O)c2ccc(O)cc2O)cc1CSc1ccccn1 | -1.4 | 2.0 | -8.4 | 38.3* | -0.1 | 4.9
CC(C)c1ccc(C(=O)Nc2cc(Cl)ccc2C(=O)O)cc1 | · | · | · | · | · | 13.4
O=C(Nc1ccc(Nc2ccccc2)cc1)C(Cl)Cl | -2.2 | -0.5 | -21.2 | 3.4 | 8.2 | 0.9
O=C(COc1ccc([N+](=O)[O-])cc1)NCc1cccnc1 | -1.5 | -1.7 | -8.6 | 5.3 | 1.7 | -6.1
O=C1N/C(=N/N=C/c2ccc(O)cc2)SC1Cc1ccccc1 (stereo unspecified) | -5.0 | -4.7 | -2.4 | 62.0* | -0.7 | 1.7
